# In the supplement of paper PMC3334620:
# The full ranking holds about 33,000 sequences; the median of “E-score (-0.5 to 0.5)” is about -0.056, and the highest 2% start at about 0.38. Only a selection was taken, and the highest values are over-represented in it overall.
# Molecular target: Stb4 (UniProt P50104)
# Assay: PBM E-score (8-mer binding enrichment) (E-score (-0.5 to 0.5)); higher = stronger / more preferred TF binding
# Conditions: protein concentration: 200 nM; construct: GST-DNA-binding domain
# Procedure: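 Universal 'all 10-mer' protein binding microarrays (Agilent AMADID 015681) probed with GST-tagged S. cerevisiae TFs (full-length or DBD) made by in vitro transcription/translation (PURExpress), about 100-200 nM. Bound TF was detected with fluorescent anti-GST. Each ungapped 8-mer (which stands for itself and its reverse complement) is scored by the PBM enrichment score (E-score), a modified Wilcoxon-Mann-Whitney statistic from -0.5 to +0.5, computed with the Universal PBM Analysis Suite. Scale: above 0.35 generally sequence-specific binding.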
# Chain of UniProt P50104 (P50104 whole entry): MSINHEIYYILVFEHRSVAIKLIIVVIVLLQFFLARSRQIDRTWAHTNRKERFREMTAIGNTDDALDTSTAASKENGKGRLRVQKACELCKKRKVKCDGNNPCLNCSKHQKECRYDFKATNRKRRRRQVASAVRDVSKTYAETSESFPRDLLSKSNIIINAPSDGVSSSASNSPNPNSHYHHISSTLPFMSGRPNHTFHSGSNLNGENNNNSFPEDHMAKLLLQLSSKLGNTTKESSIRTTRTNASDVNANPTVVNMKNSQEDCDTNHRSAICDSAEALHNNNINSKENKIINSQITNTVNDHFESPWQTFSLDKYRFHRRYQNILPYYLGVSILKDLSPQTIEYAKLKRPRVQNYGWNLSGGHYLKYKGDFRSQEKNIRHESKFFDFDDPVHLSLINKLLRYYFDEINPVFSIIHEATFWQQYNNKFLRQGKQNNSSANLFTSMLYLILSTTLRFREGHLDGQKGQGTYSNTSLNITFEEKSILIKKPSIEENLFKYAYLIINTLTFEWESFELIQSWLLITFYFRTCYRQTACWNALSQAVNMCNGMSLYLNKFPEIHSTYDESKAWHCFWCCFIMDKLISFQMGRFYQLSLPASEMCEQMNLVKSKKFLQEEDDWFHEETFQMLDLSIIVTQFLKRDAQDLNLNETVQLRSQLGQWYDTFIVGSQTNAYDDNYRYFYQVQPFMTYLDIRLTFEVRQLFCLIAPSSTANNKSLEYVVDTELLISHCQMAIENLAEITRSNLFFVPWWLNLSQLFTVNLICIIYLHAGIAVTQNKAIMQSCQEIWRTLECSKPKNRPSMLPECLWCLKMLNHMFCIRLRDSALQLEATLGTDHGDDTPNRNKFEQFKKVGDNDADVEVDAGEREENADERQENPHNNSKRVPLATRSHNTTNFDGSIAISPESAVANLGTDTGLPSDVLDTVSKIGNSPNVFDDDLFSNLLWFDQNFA
row,Sequence,PBM E-score
1,AATCGGCC,0.191
2,ACTCGTCT,-0.126
3,AGTCTCGC,-0.0759
4,AATTCGGA,0.447
5,GGTGCCCA,-0.147
6,AGCATACT,-0.166
7,ACGAGCCC,-0.198
8,GGCAAGTA,0.0793
9,CGGTCGGC,0.318
10,AGGCTCGC,-0.00633
11,AACTTGCC,0.139
12,ATAGCAAT,-0.185
13,GACGAGGC,-0.0506
14,ACAACGGC,0.108
15,AGCCGAGA,0.436
16,ATGTCGGA,0.389
17,TCCGGAAA,0.439
18,ACTTCGGC,0.392
19,ATGAGATC,-0.124
20,CGTGTTTA,-0.00808
21,AGCCGGCA,0.316
22,TTCAGAAA,-0.23
23,ACTCTATC,-0.0391
24,TTCCGAAA,0.468
25,TTGATCAA,-0.205

row,Sequence,PBM E-score
1,CATCCGGA,0.406
2,GCTCCGAC,0.238
3,CGTCCTGA,-0.249
4,GAGCCCAA,-0.16
5,ACTAGAAC,0.0472
6,CCACGGAA,0.354
7,GGCTATAA,0.104
8,CCGTTCCA,0.183
9,CTAACGTA,-0.201
10,ATTTTCGG,0.423
11,ATCATCCA,-0.121
12,GCCTCTCA,0.0652
13,CATTCGGG,0.343
14,CATTTCCC,0.18
15,CCGGGAAA,0.33
16,ATCTATCA,-0.0983
17,GAAGGCGA,-0.051
18,AGATCAGC,0.0618
19,GAGGAGGA,-0.152
20,GTTTCCGA,0.466
21,ACTACCCC,-0.0517
22,CAGGAAAG,-0.2
23,CTGGCAGC,-0.168
24,TCATCCCA,-0.181
25,GTCACCAC,-0.103

row,Sequence,PBM E-score
1,GCGAAAGA,-0.166
2,ACTGTCTG,-0.0825
3,ACTCCCGG,0.372
4,TGAGTGAA,-0.295
5,TGTAAGAA,0.101
6,AAATTCGG,0.389
7,AGCATTTC,-0.0674
8,ATCTCCGG,0.345
9,CCGAATTC,0.398
10,ACGAGCGA,-0.402
11,GATTCAGA,-0.121
12,CTTGCCGA,0.396
13,AATCTCGA,-0.0861
14,GCCGAACA,0.393
15,AGCCGGAG,0.379
16,CCACCCGC,0.194
17,ACAGGTGG,-0.226
18,TGGAATAA,0.072
19,CGTCCCGC,0.248
20,AGTCGGGA,0.362
21,AAATTCCG,0.387
22,TCCGGACA,0.322
23,CATCCGTA,0.329
24,ACCACCCT,-0.162
25,ATTCCGAC,0.416

row,Sequence,PBM E-score
1,CATCGGAC,0.259
2,CCCCGAGG,0.375
3,AGGATGAA,-0.0759
4,CCTCGGAC,0.321
5,CCCGGAGA,0.318
6,GAGCCGTA,0.191
7,GCGAACGC,-0.0479
8,GCGGATGA,0.304
9,AGTTCCTG,-0.14
10,AACATCCT,-0.0622
11,GGATCCGA,0.459
12,GTCTAGTA,-0.11
13,ACAGCATC,-0.102
14,ACCGAGTC,0.244
15,AAGGCTAG,-0.127
16,CGCATCCG,0.408
17,CATCCGTC,0.308
18,CCAGATAC,-0.122
19,AGATGAGA,-0.103
20,ATCTTCGC,0.016
21,ACGGGGGG,-0.228
22,ACGGAAAC,0.375
23,ACTCGGAA,0.47
24,ATCGGCTA,0.403
25,CTAAGTCA,-0.0795

row,Sequence,PBM E-score
1,CCCGCCGA,0.367
2,ACACCGGG,0.213
3,ATGGTTTA,0.193
4,CCGAGCGG,0.431
5,GCGTCCGA,0.282
6,CGGAATTC,0.322
7,CCGAATCA,0.361
8,CATCCAAA,-0.2
9,ACCGCGTG,0.053
10,ACGTGATA,-0.167
11,CAATCGTC,-0.187
12,ATGCTGTC,-0.134
13,CGCTCGGC,0.412
14,CAATCTGA,-0.0386
15,TCTGGACA,-0.0785
16,GTCGGCTA,0.377
17,CGTCCCGA,0.402
18,ATACCCGC,0.328
19,AAAGTGAC,-0.123
20,CTCAGATA,-0.00864
21,AGGGCTCA,-0.326
22,TACGGAGA,0.0409
23,CGCTCGTC,-0.19
24,AATATAAC,0.109
25,CTCTCGCA,-0.148

row,Sequence,PBM E-score
1,AATCCGAG,0.407
2,CTAGCCGA,0.455
3,CCTAGTAG,-0.0242
4,CCCGTCGA,0.102
5,AGGAACAG,-0.243
6,CTAAATCC,0.205
7,AAGCCAAA,-0.0671
8,CCGCAGTC,0.112
9,AGAGTTAC,-0.165
10,CACCCGGA,0.358
11,ATTAGCAC,0.00903
12,AATGTGAT,-0.15
13,ATTAGCCA,-0.26
14,CGGGTAAA,0.424
15,ACCCGGGA,0.378
16,AGCGGAAG,0.335
17,AGAAGGGG,-0.169
18,CGAGCCAA,0.00699
19,CCGAGTCC,0.403
20,CCGCCGAC,0.217
21,ATTACCCC,0.133
22,GTCCTCGA,-0.228
23,AAACCGAA,0.259
24,TAGCCGGA,0.384
25,CTCGGGAA,0.462

row,Sequence,PBM E-score
1,GCCGAGGA,0.4
2,AGTCCCGC,0.15
3,ACTCGGAG,0.362
4,CCTCCGAG,0.4
5,GCTCAACC,-0.206
6,ACTTTGGC,0.123
7,ATCGAACC,0.089
8,ATCATCCC,0.052
9,CACGAACC,-0.198
10,AACCGCGG,0.291
11,CAATGTCC,0.00172
12,ACGTCCCT,-0.32
13,AGGTTCCA,0.0324
14,CTTCCGGC,0.392
15,TATCCCGA,0.398
16,CCGAATCC,0.427
17,GCACGGCA,0.109
18,ATTACCCA,-0.0268
19,CCCGCAGG,0.115
20,AGGATAGC,0.206
21,CGGAACAA,0.444
22,GAATCCTA,0.00817
23,CTGAAACA,0.0153
24,CCAAACTC,-0.0175
